{"source": "PubChem BioAssay (Tox21)", "note": "“And” between values parts separate entries of the source, which are not always exact repeats. Equal values may be shown once. Results filed as inconclusive are left out. A call without a number means that no potency is given here. Where a structure was tested more than once in an assay, its records may differ in their call. The source made the active and inactive calls. Unless noted, calls follow the shape of the dose curve; as a rule, active = well fitted curve in the direction sought with a large enough effect in the repeat runs; inconclusive = weak or mixed curves; inactive = no such curve, though single readings can be large; an effect the other way counts as inactive or inconclusive.", "data": [{"tested_on": "not listed separately", "test": "qHTS assay to identify small molecule agonists of the estrogen receptor beta (ER-beta) signaling pathway - cell viability counter screen (AID 1259380); also: nearly all actives have a fitted effect of over 30% in size; also: potency is read from the fitted curve at half-maximal effect", "settings": "ER-beta-bla HEK293T viability, CellTiter-Glo luminescence, 16 h; series mostly up to 92.4 µM; activity change, negative = cytotoxicity: at the top concentration", "method_in_brief": "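Cytotoxicity is measured in parallel with the reporter screen: after 16 hr compound exposure at 37C and a 2 hr LiveBLAzer step, CellTiter-Glo is added to the same ER-beta-UAS-bla HEK293T wells and luminescence read after 30 min.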", "values": [{"smiles": "ClC1C(Cl)C(Cl)C(Cl)C(Cl)C1Cl", "note": "(stereo unspecified)", "Potency": "inactive and 27.3 µM (active) and 54.5 µM (active)"}, {"smiles": "CCC(C)(C)c1ccc(O)cc1", "Potency": "inactive"}, {"smiles": "Oc1cc(Cl)ccc1Oc1ccc(Cl)cc1Cl", "Potency": "39.5 µM (active)"}, {"smiles": "Cc1ccc(N)c(N)c1", "activity change, negative = cytotoxicity": "-2.96% (inactive)"}, {"smiles": "O=C(O)C(F)(F)C(F)(F)C(F)(F)C(F)(F)C(F)(F)C(F)(F)C(F)(F)F", "Potency": "30.6 µM (active) and 24.3 µM (active)"}, {"smiles": "Cc1ccc2c(c1N)C(=O)c1ccccc1C2=O", "Potency": "30.3 µM (active)"}, {"smiles": "CCOCN(C(=O)CCl)c1c(C)cccc1CC", "Potency": "48.6 µM (active)"}, {"smiles": "CCOC(=S)S", "Potency": "10.3 µM (active)"}, {"smiles": "Nc1ccc(-c2ccccc2)cc1", "Potency": "19.9 µM (active) and inactive"}, {"smiles": "C[C@]12CCC(=O)C[C@@H]1CC[C@@H]1[C@@H]2CC[C@]2(C)[C@@H](O)CC[C@@H]12", "Potency": "13.5 µM (active) and 12.2 µM (active)"}, {"smiles": "CCCCNC(=O)n1c(NC(=O)OC)nc2ccccc21", "activity change, negative = cytotoxicity": "-6.17% (inactive)"}, {"smiles": "O=C(Nc1ccc(Br)cc1)c1cc(Br)cc(Br)c1O", "Potency": "19.3 µM (active) and 29.8 µM (active)"}, {"smiles": "CCOC(=O)C(C)OC(=O)c1cc(Oc2ccc(C(F)(F)F)cc2Cl)ccc1[N+](=O)[O-]", "note": "(stereo unspecified)", "activity change, negative = cytotoxicity": "2.25% (inactive)"}]}, {"molecular_target": "Androgen receptor (Homo sapiens) (UniProt P10275)", "sequence (P10275 whole entry, looked up)": "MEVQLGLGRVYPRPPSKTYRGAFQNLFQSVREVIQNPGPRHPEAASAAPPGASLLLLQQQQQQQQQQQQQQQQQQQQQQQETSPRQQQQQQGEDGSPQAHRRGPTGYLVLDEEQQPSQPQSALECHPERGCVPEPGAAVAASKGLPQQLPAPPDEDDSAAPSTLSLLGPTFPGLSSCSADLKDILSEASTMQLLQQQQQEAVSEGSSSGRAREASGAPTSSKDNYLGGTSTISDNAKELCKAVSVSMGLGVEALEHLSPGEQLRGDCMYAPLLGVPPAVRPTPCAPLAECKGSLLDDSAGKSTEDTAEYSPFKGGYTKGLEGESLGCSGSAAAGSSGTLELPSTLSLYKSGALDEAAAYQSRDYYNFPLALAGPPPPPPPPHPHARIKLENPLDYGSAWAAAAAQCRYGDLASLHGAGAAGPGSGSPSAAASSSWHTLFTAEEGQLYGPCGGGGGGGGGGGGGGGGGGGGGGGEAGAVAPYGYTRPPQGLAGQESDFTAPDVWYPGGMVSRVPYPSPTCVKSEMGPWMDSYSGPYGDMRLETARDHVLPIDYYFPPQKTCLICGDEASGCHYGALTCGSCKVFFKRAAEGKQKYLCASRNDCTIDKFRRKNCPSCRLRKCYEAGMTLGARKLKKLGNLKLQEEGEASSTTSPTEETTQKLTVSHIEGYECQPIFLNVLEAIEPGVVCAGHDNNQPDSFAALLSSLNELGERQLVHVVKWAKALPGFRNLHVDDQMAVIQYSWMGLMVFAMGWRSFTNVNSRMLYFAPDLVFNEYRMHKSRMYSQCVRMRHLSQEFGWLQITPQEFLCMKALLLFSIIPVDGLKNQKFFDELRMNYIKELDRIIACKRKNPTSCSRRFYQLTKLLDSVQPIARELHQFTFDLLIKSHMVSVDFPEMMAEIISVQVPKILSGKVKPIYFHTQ", "test": "qHTS assay to identify small molecule agonists of the androgen receptor (AR) signaling pathway in the presence of an antagonist (AID 1259381; calls by dose curve; also: nearly all actives have a fitted effect of over 15% in size)", "settings": "MDA-kb2 MMTV-luciferase, AR agonist + nilutamide, 16 h; series mostly up to 92.4 µM; activation: at the top concentration", "method_in_brief": "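Agonist-mode confirmation screen: human MDA-kb2 cells stably expressing luciferase under an MMTV promoter bearing AR and GR response elements, co-treated with 3.0uM nilutamide (final). Luminescence measured after 16hr compound incubation.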", "values": [{"smiles": "Cc1cc(Cl)ccc1OCCCC(=O)O", "Potency": "inactive"}, {"smiles": "CC(C)Oc1cc(-n2nc(C(C)(C)C)oc2=O)c(Cl)cc1Cl", "Potency": "inactive"}, {"smiles": "O=[N+]([O-])c1ccc(O)c([N+](=O)[O-])c1", "Potency": "inactive"}, {"smiles": "Nc1c(Cl)cc([N+](=O)[O-])cc1Cl", "Potency": "inactive"}, {"smiles": "CCc1cccc(CC)c1N(COC)C(=O)CCl", "Potency": "inactive"}, {"smiles": "CC(C)(OOC(C)(C)c1ccccc1)c1ccccc1", "Potency": "inactive"}, {"smiles": "CCCCNC(=O)n1c(NC(=O)OC)nc2ccccc21", "Potency": "inactive"}]}, {"tested_on": "not listed separately", "test": "qHTS assay to identify small molecule antagonists of the estrogen receptor beta (ER-beta) signaling pathway - cell viability counter screen (AID 1259382); also: nearly all actives have a fitted effect of over 55% in size; also: potency is read from the fitted curve at half-maximal effect", "settings": "ER-beta-UAS-bla HEK293T viability, CellTiter-Glo luminescence, 16 h; series mostly up to 92.4 µM; activity change, negative = cytotoxicity: at the top concentration", "method_in_brief": "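Cytotoxicity counter screen multiplexed with the beta-lactamase antagonist assay: GripTite HEK293T ER-beta-bla cells were treated 16 hr with test chemicals in the presence of 1nM 17-beta-estradiol, and viability was measured by CellTiter-Glo.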", "values": [{"smiles": "Cc1cc(Cl)ccc1OCCCC(=O)O", "Potency": "inactive"}, {"smiles": "O=P(Oc1ccccc1)(Oc1ccccc1)Oc1ccccc1", "activity change, negative = cytotoxicity": "-16.3% (inactive)"}, {"smiles": "CC(C)Oc1cc(-n2nc(C(C)(C)C)oc2=O)c(Cl)cc1Cl", "Potency": "inactive"}, {"smiles": "ClC1C(Cl)C(Cl)C(Cl)C(Cl)C1Cl", "note": "(stereo unspecified)", "Potency": "inactive"}, {"smiles": "CCOc1cc(Oc2ccc(C(F)(F)F)cc2Cl)ccc1[N+](=O)[O-]", "Potency": "inactive"}, {"smiles": "C=C(C)C(=O)OCC1CO1", "note": "(stereo unspecified)", "Potency": "inactive"}, {"smiles": "C#CCOS(=O)OC1CCCCC1Oc1ccc(C(C)(C)C)cc1", "note": "(stereo unspecified)", "activity change, negative = cytotoxicity": "-20.9% (inactive)"}, {"smiles": "Cc1cccc(N)c1N", "Potency": "inactive"}, {"smiles": "N#CC(Br)Br", "Potency": "inactive"}, {"smiles": "CCC(C)(C)c1ccc(O)cc1", "Potency": "inactive"}, {"smiles": "Oc1cc(Cl)ccc1Oc1ccc(Cl)cc1Cl", "Potency": "41.8 µM (active)"}, {"smiles": "O=C1C=CC(=O)C=C1", "Potency": "inactive"}, {"smiles": "NNC(=S)NN", "Potency": "inactive"}, {"smiles": "O=[N+]([O-])c1cccc2ccccc12", "Potency": "inactive"}, {"smiles": "O=[N+]([O-])c1ccc(O)c([N+](=O)[O-])c1", "Potency": "inactive"}, {"smiles": "Nc1ccc(-c2ccc(N)c(N)c2)cc1N", "Potency": "inactive"}, {"smiles": "Cc1ccc(N)c(N)c1", "Potency": "inactive"}, {"smiles": "CCc1cccc(CC)c1N(COC)C(=O)CCl", "activity change, negative = cytotoxicity": "-18.9% (inactive)"}, {"smiles": "CCC(CC)Nc1c([N+](=O)[O-])cc(C)c(C)c1[N+](=O)[O-]", "Potency": "inactive"}, {"smiles": "CN(C)c1ccc(C(=O)c2ccc(N(C)C)cc2)cc1", "Potency": "inactive"}, {"smiles": "CCCCN(CCCC)N=O", "Potency": "inactive"}, {"smiles": "O=C(O)C(F)(F)C(F)(F)C(F)(F)C(F)(F)C(F)(F)C(F)(F)C(F)(F)F", "activity change, negative = cytotoxicity": "-20.1% (inactive)"}, {"smiles": "CCC(C)c1cc([N+](=O)[O-])cc([N+](=O)[O-])c1O", "note": "(stereo unspecified)", "Potency": "inactive"}, {"smiles": "Cc1ccc2c(c1N)C(=O)c1ccccc1C2=O", "activity change, negative = cytotoxicity": "-18.5% (inactive)"}, {"smiles": "CN(C)C(=O)Nc1ccc(Cl)cc1", "Potency": "inactive"}, {"smiles": "CC(C)(C)c1ccccc1O", "Potency": "inactive"}, {"smiles": "COP(=S)(OC)Oc1ccc([N+](=O)[O-])cc1", "Potency": "inactive"}, {"smiles": "N[C@@H](Cc1ccc(N(CCCl)CCCl)cc1)C(=O)O", "Potency": "inactive"}, {"smiles": "Nn1cnnc1", "Potency": "inactive"}, {"smiles": "CC(C)(OOC(C)(C)c1ccccc1)c1ccccc1", "Potency": "inactive"}, {"smiles": "Nc1ccc(-c2ccccc2)cc1", "Potency": "inactive"}, {"smiles": "CCCCNC(=O)n1c(NC(=O)OC)nc2ccccc21", "activity change, negative = cytotoxicity": "5.7% (inactive)"}, {"smiles": "O=C(Nc1ccc(Br)cc1)c1cc(Br)cc(Br)c1O", "Potency": "24.3 µM (active)"}, {"smiles": "CCOC(=O)C(C)OC(=O)c1cc(Oc2ccc(C(F)(F)F)cc2Cl)ccc1[N+](=O)[O-]", "note": "(stereo unspecified)", "Potency": "inactive"}]}, {"molecular_target": "Estrogen receptor (Homo sapiens) (UniProt P03372)", "sequence (P03372 whole entry, looked up)": "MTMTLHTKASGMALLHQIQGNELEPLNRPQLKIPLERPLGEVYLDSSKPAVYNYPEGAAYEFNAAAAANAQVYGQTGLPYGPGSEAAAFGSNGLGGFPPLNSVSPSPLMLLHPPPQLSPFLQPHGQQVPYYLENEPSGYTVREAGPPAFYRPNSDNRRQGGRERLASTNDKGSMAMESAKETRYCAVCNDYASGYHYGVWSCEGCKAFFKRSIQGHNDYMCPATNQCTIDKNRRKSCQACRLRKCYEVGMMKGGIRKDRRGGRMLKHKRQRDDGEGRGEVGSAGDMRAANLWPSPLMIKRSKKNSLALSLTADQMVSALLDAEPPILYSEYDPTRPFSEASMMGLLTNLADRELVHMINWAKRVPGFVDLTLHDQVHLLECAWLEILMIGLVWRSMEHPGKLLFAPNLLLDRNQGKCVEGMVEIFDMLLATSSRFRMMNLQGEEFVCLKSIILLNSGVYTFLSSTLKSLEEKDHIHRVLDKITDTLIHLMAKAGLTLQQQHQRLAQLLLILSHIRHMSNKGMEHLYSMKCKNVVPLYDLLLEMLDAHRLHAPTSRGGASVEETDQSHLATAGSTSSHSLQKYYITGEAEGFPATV", "test": "qHTS assay to identify small molecule agonists of the estrogen receptor alpha (ER-alpha) signaling pathway in the presence of an antagonist (AID 1259383; calls by dose curve; also: nearly all actives have a fitted effect of over 15% in size; also: potency is read from the fitted curve at half-maximal effect; as to activation: top concentration of the series differs between compounds)", "settings": "VM7Luc4E2 cells, ERE-luciferase, +ICI-182,780, 22 h; series mostly up to 92.4 µM; activation: at the top concentration", "method_in_brief": "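Agonist-mode confirmation in the presence of the ER antagonist ICI-182,780 at 10.0nM final. Breast-derived VM7Luc4E2 reporter cells were exposed to compounds for 22hr, and ERE-driven luciferase was quantified by luminescence.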", "values": [{"smiles": "O=P(Oc1ccccc1)(Oc1ccccc1)Oc1ccccc1", "Potency": "inactive"}, {"smiles": "CC(C)Oc1cc(-n2nc(C(C)(C)C)oc2=O)c(Cl)cc1Cl", "Potency": "inactive"}, {"smiles": "CCOc1cc(Oc2ccc(C(F)(F)F)cc2Cl)ccc1[N+](=O)[O-]", "Potency": "inactive"}, {"smiles": "C=C(C)C(=O)OCC1CO1", "note": "(stereo unspecified)", "Potency": "inactive"}, {"smiles": "C#CCOS(=O)OC1CCCCC1Oc1ccc(C(C)(C)C)cc1", "note": "(stereo unspecified)", "Potency": "inactive"}, {"smiles": "N#CC(Br)Br", "Potency": "inactive"}, {"smiles": "CCC(C)(C)c1ccc(O)cc1", "Potency": "inactive"}, {"smiles": "NNC(=S)NN", "Potency": "inactive"}, {"smiles": "O=[N+]([O-])c1cccc2ccccc12", "Potency": "inactive"}, {"smiles": "O=[N+]([O-])c1ccc(O)c([N+](=O)[O-])c1", "Potency": "inactive"}, {"smiles": "Nc1c(Cl)cc([N+](=O)[O-])cc1Cl", "Potency": "inactive"}, {"smiles": "CCc1cccc(CC)c1N(COC)C(=O)CCl", "Potency": "inactive"}, {"smiles": "CCCCN(CCCC)N=O", "Potency": "inactive"}, {"smiles": "CCC(C)c1cc([N+](=O)[O-])cc([N+](=O)[O-])c1O", "note": "(stereo unspecified)", "Potency": "inactive"}, {"smiles": "Cc1ccc2c(c1N)C(=O)c1ccccc1C2=O", "Potency": "6.04 µM (active) and inactive"}, {"smiles": "CCOCN(C(=O)CCl)c1c(C)cccc1CC", "Potency": "inactive"}, {"smiles": "COP(=S)(OC)Oc1ccc([N+](=O)[O-])cc1", "Potency": "inactive"}, {"smiles": "Nn1cnnc1", "Potency": "inactive"}, {"smiles": "Nc1ccc(-c2ccccc2)cc1", "Potency": "8.87 µM (active) and 9.69 µM (active)"}, {"smiles": "CCCCNC(=O)n1c(NC(=O)OC)nc2ccccc21", "Potency": "inactive"}, {"smiles": "O=C(Nc1ccc(Br)cc1)c1cc(Br)cc(Br)c1O", "Potency": "2.42 µM (active) and inactive"}, {"smiles": "CCOC(=O)C(C)OC(=O)c1cc(Oc2ccc(C(F)(F)F)cc2Cl)ccc1[N+](=O)[O-]", "note": "(stereo unspecified)", "Potency": "inactive"}]}]}
